Most compounds without a hit are left out; they make up all but 5.8% or so of the library.
MCF10A rereplic: induces DNA re-replication in MCF 10a normal breast cells; MCF 10A DNA re-replication, Hoechst nuclear intensity, 48 h; Potency, µM (top dose mostly 46.1 µM), inactives show top-dose activity, positive = re-replication, usual class: activators; 2.9% of 350,000 active; AID 624296; further: % of control where 0% means no effect; nearly all actives have a fitted effect of over 50% in size
KB-3-1 cytotox: kills parental KB-3-1 adenocarcinoma cells; KB-3-1 viability, CellTiter-Glo ATP luminescence, 72 h; Potency, µM (series often up to 46.1 µM), usual class: cytotoxic; AID 1347075; 1.4% of 400,000 active; further: on the % scale 0 is the no-effect control and ±100 the full control effect; nearly all actives have a fitted effect of over 60% in size
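Cells are dispensed, compounds pinned in, plates held at 37 °C for 72 h, then CellTiter-Glo is added and luminescence read after 10 minutes. Cell line: parental KB-3-1 in phenol-red-free DMEM, 10% FBS.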
12-LOX inh: ALOX12 (human) lipoxygenase inhibition; P18054; AID 1671190; purified 12hLO, xylenol orange hydroperoxide absorbance; 1.1% of 580,000 active; Potency, µM (titrated, usually from 108 µM), for inactives: at the top dose activity change, negative = inhibition, actives largely listed as inhibitors; further: on the % scale 0 is the no-effect control and ±100 the full control effect
Target sequence (P18054 whole entry, looked up): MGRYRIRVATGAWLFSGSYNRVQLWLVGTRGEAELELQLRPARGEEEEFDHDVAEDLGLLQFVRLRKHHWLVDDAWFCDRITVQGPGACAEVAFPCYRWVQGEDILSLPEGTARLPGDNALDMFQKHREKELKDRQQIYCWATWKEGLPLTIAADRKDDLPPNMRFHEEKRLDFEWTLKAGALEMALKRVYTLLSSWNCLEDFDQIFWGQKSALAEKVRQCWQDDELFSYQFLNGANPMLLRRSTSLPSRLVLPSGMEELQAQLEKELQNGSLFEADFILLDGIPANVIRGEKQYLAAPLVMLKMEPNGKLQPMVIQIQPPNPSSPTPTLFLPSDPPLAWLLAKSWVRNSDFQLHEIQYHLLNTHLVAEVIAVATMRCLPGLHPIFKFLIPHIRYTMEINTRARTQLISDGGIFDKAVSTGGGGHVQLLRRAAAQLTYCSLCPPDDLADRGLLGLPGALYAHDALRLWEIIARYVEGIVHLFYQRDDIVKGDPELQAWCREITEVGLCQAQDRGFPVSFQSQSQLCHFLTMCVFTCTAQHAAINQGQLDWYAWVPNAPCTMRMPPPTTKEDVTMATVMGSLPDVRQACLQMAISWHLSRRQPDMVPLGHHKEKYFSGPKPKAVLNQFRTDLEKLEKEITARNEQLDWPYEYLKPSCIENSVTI
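Purified human 12hLO at 150 nM in 25 mM Hepes, 0.01% Triton X-100, pH 7.0, preincubated 15 min at room temperature with compound. Reaction started with 40 uM arachidonic acid, 30 min at room temperature. Hydroperoxide measured by Fe-xylenol orange, 573/405 nm absorbance ratio.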
KB-V1 MDR tox: kills drug-selected multidrug resistant KB-V1 cells; 3.4% of 400,000 active; Potency, µM (highest dose often 46.1 µM), usual class: cytotoxic; KB-V1 MDR cells viability, CellTiter-Glo, 72 h; AID 1347076; further: on the % scale 0 is the no-effect control and ±100 the full control effect; nearly all actives have a fitted effect of over 60% in size
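In this primary screen, KB-V1 cells overexpressing P-gp are incubated with library compounds (lowest to highest concentration) for 72 h at 37 degrees C before a luminescent ATP viability read.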
SW480 rerep: DNA re-replication induction in SW480 cells; SW480 DNA re-replication, Hoechst DNA content imaging, 48 h; Potency, µM (highest dose often 46.1 µM), inactives show at the highest dose re-replication activation, usual class: activators; 1.8% of 340,000 active; further: % of control where 0% means no effect; nearly all actives have a fitted effect of over 55% in size
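Image-based DNA-content assay: after two days of treatment, nuclei were labelled with the DNA dye Hoechst and imaged, and hits were compounds raising the count of nuclei showing high fluorescence intensity.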
PINK1 expr mod: PINK1 expression modulation; Potency, µM (titrated, usually from 76.6 µM), inactives show top-dose activation (PINK1 increase), most hits filed as activators; 0.2% of 410,000 active; AID 624263; PINK1 immunofluorescence, high-content cytometry, 24 h; active means well fitted activation curve with a large enough effect; inconclusive means small, poorly fitted or top-dose-only effect; cell line not stated here; further: % of control where 0% means no effect; nearly all actives have a fitted effect of over 65% in size
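Fluorescence from anti-PINK1 antibody, together with nuclear and cell stains, was scanned on a laser-scanning cytometer. Before staining, stable-line cells were incubated 24 hours with compounds at 5 concentrations; primary antibody 12 h at 10 degrees C.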
Numbers without * were called inactive; i = inactive; ? = inconclusive; . = no result shown; [ ] = dose if it differs, or a comment. Unless noted, the call rests on the fitted dose curve; in most records, active means well fitted curve in the direction sought with a large enough effect; inconclusive means small, poorly fitted or top-dose-only effect, or another doubt; inactive means no such curve, though single readings can be large; an effect the other way counts as inactive or inconclusive. Potency means the concentration at half of the fitted maximal effect.

SMILES	MCF10A rereplic	KB-3-1 cytotox	12-LOX inh	KB-V1 MDR tox	SW480 rerep	PINK1 expr mod
COc1ccc(C2=NNC(=Nc3cc(S(=O)(=O)N(C)C)ccc3C)SC2)c(OC)c1	4%	?	32%	?	19%	2.8µM*
Oc1ccc2ccccc2c1CNc1ccccn1	1%	i	35µM*	i	-12%	4%
Cc1ccc(C(=O)NC(C(=O)N2CCCCC2)C2CCN(C(=O)C(C)C)CC2)cc1 (stereo unspecified)	.	.	25%	.	.	.
CC1(C)CCCN(C(=O)N2c3ccccc3Sc3ccccc32)C1	13µM*	i	0%	i	15%	0%
Cc1ccc(Cn2nnc3c(=O)n(CC(=O)NCc4ccco4)cnc32)cc1	?	23µM*	0%[57.4 µM]	?	?	5%
CCOc1ccc(NC(=O)CN(C)CC(=O)Nc2cc(Cl)ccc2C#N)cc1OCC	0%	i	-6%	i	0%	1%
CCN(C[C@H]1N[C@@](C)(C(=O)OC)[C@H]2C(=O)N(Cc3ccccc3)C(=O)[C@@H]12)C(=O)c1ccccc1	1%	i	-19%	i	1%	0%
Cc1cccc(NC(=O)NCC2CCN(CCc3ccc(F)cc3)CC2)c1C	.	.	35µM*	.	.	.
O=C(NCc1cccnc1N1CCOCC1)c1cnn(-c2ccc(F)cc2)c1-n1cccc1	.	.	12%	.	.	.
O=C(Nc1ccc(NC(=O)c2cccc([N+](=O)[O-])c2)cc1)c1cccc([N+](=O)[O-])c1	-6%	i	0%	i	14%	4%
Cc1ccc(S(=O)(=O)N2CCCOC2CNC(=O)C(=O)NCc2cccs2)cc1 (stereo unspecified)	5%	i	-16%	9.2µM*	?	6%
O=C1CC(c2ccccc2)N(Cc2ccncc2)CCCN(C(=O)NCc2ccccc2)CCN1 (stereo unspecified)	.	.	-4%	.	.	.
O=C(CNC(=O)c1ccccc1)OCc1cc(=O)oc2cc(O)ccc12	.	.	0%	.	.	.
COc1cccc(Nc2nc3ccc(OC)cc3s2)c1	20%	i	-12%	?	18%	3%
Cc1ccc(C(=O)Nc2ccc(S(=O)(=O)N3CCCC3)cc2)cc1	-27%	i	0%	?	3%	4%
Brc1cccc(/C=N/Nc2ccc3ccccc3c2)c1	.	.	5.6µM*	.	.	.
COC(=O)C1=C(C)n2cnnc2NC1c1ccc(Cl)cc1 (stereo unspecified)	1%	i	252%	?	-5%	2%
COc1cccc(C(N)c2nc(-c3csc4ccccc34)cs2)c1 (stereo unspecified)	.	7.3µM*	.	8.2µM*	.	6%
COc1ccccc1NC(=O)C1=C(C)N(c2ccccc2)C(=S)NC1c1cccc(C(F)(F)F)c1 (stereo unspecified)	16%	?	?	8.2µM*	25%	2%[38.3 µM]
CN1CCN(C=NC2=NN(c3cccc(C(F)(F)F)c3)CC2)CC1	6%	?	?	10µM*	-3%	-1%
FC(F)(F)c1cccc(NC(=S)NC(c2ccccc2)c2ccccc2)c1	18%	?	35µM*	?	17%	?
Brc1cccc(-c2nc3ccccc3o2)c1	.	.	7%	.	.	.
CCCn1c(=N)c(S(=O)(=O)c2ccccc2)cc2c(=O)n3ccccc3nc21	18µM*	i	?	i	1%	13%
CCC(=O)Oc1ccc(C(=O)Nc2ccc(-c3nc4cc(C)ccc4o3)cc2)cc1	.	.	23%	.	.	.
COc1cc(C2CC(=O)N(Cc3cccc(F)c3)c3ccccc3S2)cc(OC)c1OC (stereo unspecified)	.	?	-11%	16µM*	.	-2%
SMILES	MCF10A rereplic	KB-3-1 cytotox	12-LOX inh	KB-V1 MDR tox	SW480 rerep	PINK1 expr mod
CCSc1nnc(NC(=O)C2CCN(C(=O)c3ccc(F)cc3)CC2)s1	5%	i	414%	21µM*	-5%	3%
CCOc1ccc(S(=O)(=O)N2CCCC(C(=O)Nc3cc(C)cc(C)c3)C2)cc1 (stereo unspecified)	?	i	-2%	i	4%	6%
O=C(NCc1cccc(C(F)(F)F)c1)c1cc(Cl)ccc1Cl	1%	i	-5%	i	10µM*	0%
O=C(N/N=C/c1cccc2nccnc12)c1ccccc1O	?	?	0%	i	15µM*	0%
CCOC(=O)c1sc(Nc2nc3c(OC)cccc3s2)nc1C	.	.	-4%	.	.	.
Cc1ccc(S(=O)(=O)c2nc(S(=O)(=O)c3ccccc3)sc2N2CCN(CCO)CC2)cc1	17%	21µM*	1%	?	-1%	-1%
CCCN1CCC2(CCN([S+](=O)([O-])c3cccc(OC)c3)CC2)Oc2ccccc21	.	.	-2%	.	.	.
CCOC(=O)c1c(NC(=O)CSc2nc3c(c(=O)n(C)c(=O)n3C)n2CC)sc(C)c1C	18%	i	9%	9.2µM*	-1%	2%[38.3 µM]
CC(C)N1CCc2c(sc(N)c2C#N)C1	-9%	i	71%	i	-6%	2.8µM*
CCC(=NNC(=O)c1ccc2c(c1)nc(C)n2CC)c1cc(F)ccc1O	10%	?	0%	2.3µM*	?	-5%
COc1ccc(CCNC(=O)c2ccccc2OCc2c(C)noc2C)cc1	-4%	i	38%	5.8µM*	-4%	-2%
COc1ccc(OC)c(C2C=C(c3ccc(Cl)cc3OC(F)F)Nc3nnnn32)c1 (stereo unspecified)	.	.	-20%	.	.	.
CCc1nnc(NC(=O)CCN(c2cc(C)cc(C)c2)S(=O)(=O)c2ccc(Cl)cc2)s1	?	?	-16%	2.6µM*	26%	3%
Cc1ccc(/C(COc2ccc3c(C)c(Cc4ccccc4)c(=O)oc3c2C)=N\O)cc1	.	.	-50%	.	.	.
Cc1ccc(CSc2nnc(-c3cccc(S(=O)(=O)N4CCOCC4)c3)n2CC(C)C)cc1	24%	23µM*	-24%	4.6µM*	6%	-1%
CC(C)(C)c1ccc(-c2nc(NCc3cccnc3)c3ccccc3n2)cc1	13µM*	i	-9%	?	9%	-1%
COC(=O)[C@@H]1Cc2ncn(Cc3ccc(OC)cc3)c2CN1Cc1cccc(C#N)c1	.	.	70%[176 µM]	.	.	.
CCc1ccccc1NC(=O)CCS(=O)(=O)c1ccc2c(c1)oc(=O)n2C	.	.	-4%	.	.	.
O=C(CCc1ncc(-c2ccc(F)cc2)o1)Nc1nccs1	.	.	32%	.	.	.
CCCc1cc(=O)[nH]c(SCC(=O)NC(=O)NC2CCCC2)n1	-1%	?	179%	4.1µM*	-3%	0%
O=C(Nc1ccc2nc(-c3cccs3)c(-c3cccs3)nc2c1)N1CCCC1	.	i	.	i	.	0%

Source: PubChem BioAssay (National Center for Advancing Translational Sciences (NCATS))
